A selection: hits, their analogues and other compounds. The true share with any hit is near 2.6%.
CF NFkB inh: inhibitors of PAF-induced NF-kB signaling, primary screen, cell-based, GFP fluorescence, uHTS; AID 588850, 2011; actives 0.86% (n = 360,000); KKLEB NF-kB-GFP reporter, GFP fluorescence overnight; inhibition, % at 5 µM;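 active = at least 50% inhibition at 5 µM, scaled per plate between neutral and stimulator controls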;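 note: PAF is a Pseudomonas aeruginosa culture filtrate used as stimulus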
Shn3 3UTR inh: reduction of Shn3 3'UTR firefly luciferase signal, primary screen, Schnurri-3 inhibitor project, cell-based, Clone20 osteoblasts, set 2; actives 0.52% (n = 360,000); inhibition, % at 12.5 µM; Clone20 osteoblast Shn3 3'UTR firefly luciferase, 24 h;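 active = mean inhibition of at least 75% with every replicate also reaching 75%; inconclusive = mean inhibition at least 75% but some replicate below; inactive = mean inhibition below 75%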
HIF-2a inh: HIF-2a reporter inhibitors, primary screen, luminescence, 786-0 RCC cells. 786-0 RCC cells HIF-2a reporter, luciferase luminescence, overnight. inhibition, % at 18.8 µM. actives 0.72% (n = 360,000). AID 624352, 2012;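 active = inhibition of the luminescence signal of 40% or more relative to plate controls, in a single-dose primary screen at 18.75 µM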
KKLEB tox: cytotoxicity in KKLEB CF airway cells, primary screen, cytotoxicity control for CF NF-kB inhibitor project, cell-based, uHTS, fluorescence assay plates | KKLEB CF airway cells viability, ATPlite luminescence, overnight; hits give low values; cells stimulated with P. aeruginosa culture filtrate | activity change (cytotoxicity), % at 5 µM | actives 0.36% (n = 360,000);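 active = corrected activity change at or below -50% at 5 µM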
Peg3 prom inh-1: Peg3 promoter-driven luciferase inhibitors, primary screen, cell-based, HeLa, luciferase luminescence. HeLa PEG-Prom luciferase reporter, overnight. inhibition, % at 20 µM. actives 1.7% (n = 360,000);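 active = inhibition of at least 50% at 20 µM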
Peg3 prom inh-2: Peg3 promoter reporter inhibitors, retest, confirmation, cell-based, HeLa, luciferase reporter, single concentration | shares compounds with Peg3 prom inh-1 | HeLa PEG-Prom luciferase reporter, luminescence, overnight | inhibition, % at 20 µM | actives 84% (n = 1,300) | AID 602417, 2012;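 active = at 20 µM dose, 40% or more inhibition averaged across four replicates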
CF NFkB conf: inhibitors of PAF-induced NF-kB signaling, retest, confirmation, cell-based, GFP fluorescence, single concentration; KKLEB CF airway cells, overnight; AID 602472, 2012; inhibition, % at 5 µM; shares compounds with CF NFkB inh; actives 64% (n = 1,300); in the data active = inhibition above about 40%;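 note: stimulus PAF is a Pseudomonas aeruginosa filtrate and not platelet activating factor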
Mdm2 MdmX conf: retested Mdm2-MdmX interaction blockers, confirmation, cell-based, luminescence, single concentration, set 2; shares compounds with HIF-2a inh; SaOS-2 split-luciferase Mdm2/MdmX complementation; inhibition, % at 8 µM; actives 99% (n = 740); AID 504601, 2011;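 active = mean inhibition of the luminescence signal across two replicates at or above 26 percent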
HIF-2a inh conf: HIF-2a reporter inhibitor retest, confirmation, luminescence, 786-0 RCC cells | HIF-2a luciferase reporter luminescence, overnight | inhibition, % at 18.8 µM | shares compounds with HIF-2a inh | AID 651580, 2012 | actives 56% (n = 1,800);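 active = mean inhibition across four replicates of at least 40 percent at the single tested concentration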
HIF-1a cs: HIF-1a luciferase reporter signal reduction – MiaPaCa-2 cells, single concentration, counter-screen for HIF-2a inhibitor project, confirmation; shares compounds with HIF-2a inh; MiaPaCa-2 HIF-1a luciferase reporter, desferoxamine, overnight; inhibition, % at 18.8 µM; actives 72% (n = 1,800); AID 651589, 2012;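 active = mean inhibition of the reporter signal across four replicates at the single tested dose of 50% or more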
A number is an active result; – = inactive; ? = inconclusive; · = no result given.

SMILES	CF NFkB inh	Shn3 3UTR inh	HIF-2a inh	KKLEB tox	Peg3 prom inh-1	Peg3 prom inh-2	Mdm2 MdmX conf	HIF-2a inh conf	HIF-1a cs	others
COc1cccc(-c2sc3ccccc3c2-c2ccc(OCCN(C)C)cc2)c1	–	–	79	–	94	99	·	–	107
COC(=O)c1cn(NC(=O)c2cc([N+](=O)[O-])ccc2F)c(=O)c2ccccc12	–	94	–	–	58	66	95	·	·
Cc1ccc2nc(NC(=O)CSCC(=O)OCC(=O)c3ccc(Br)cc3)sc2c1	–	–	57	–	52	65	·	51	86
C[C@H](CO)N1C[C@H](C)[C@@H](CN(C)C(=O)Nc2ccc3c(c2)OCO3)Oc2ccc(NS(=O)(=O)c3cn(C)cn3)cc2C1=O	–	–	–	–	–	·	·	·	·
COc1ccccc1C(=O)O/N=C(\N)c1ccccn1	–	–	–	–	–	·	·	·	·
COCCn1c(C)cc(C2=NNC(=NC3CC3)SC2)c1C	–	91	93	–	104	95	101	99	105
O=C(CN1C(=O)c2ccccc2S1(=O)=O)c1ccc2c(c1)OCCO2	–	·	90	–	108	96	100	98	104
Cc1c(C(=O)N2CCN(c3ccc([N+](=O)[O-])cc3)CC2)oc2ccccc12	–	–	–	–	–	·	·	·	·
CNC[C@H](CC1CCCCC1)NC[C@H](Cc1ccccc1)NCCC12CC3CC(CC(C3)C1)C2	65	98	96	-85	99	100	103	–	104
CCC1(O)C(=O)OCc2c1cc1n(c2=O)Cc2cc3cc(O)ccc3nc2-1 (stereo unspecified)	84	–	52	–	63	52	·	–	102	CF NFkB conf=110
Cc1ccc(S(=O)(=O)N(C)c2cc(S(=O)(=O)N3CCOCC3)c(C)cc2C)cc1	–	–	–	–	–	·	·	·	·
c1ccc(-c2noc(-c3ccc4c(c3)OCO4)n2)nc1	–	–	80	–	87	81	·	85	87
C(=N\Nc1nc2ccccc2[nH]1)/c1ccccn1	–	89	73	–	86	76	·	–	–
CN(C)CCCN(C(=O)c1ccc([N+](=O)[O-])o1)c1nc2cc3c(cc2s1)OCO3	–	–	–	–	–	·	·	·	·
CC1=C(C(=O)OCc2ccc3c(c2)OCO3)C(c2ccccc2)NC(=O)N1 (stereo unspecified)	84	–	–	–	51	62	96	·	·
CC(C)(C)NS(=O)(=O)c1ccc(/C=C/C(=O)O)cc1	–	·	–	–	–	·	·	·	·
CCOc1cnn(-c2cc(Oc3ccc(C)cc3)ncn2)c(=O)c1Cl	–	–	–	–	–	·	·	·	·
COCCn1c(C)cc(C(=O)CSc2nnc(C)s2)c1C	–	–	70	–	95	74	·	84	–
Cc1ccc(/C=C2\SC(=S)N(CCCC(=O)Nc3ccccn3)C2=O)cc1	–	–	84	–	53	75	93	·	·
CCCCN(C(=O)CSc1nnc(-c2ccccc2OC)n1C)c1c(N)n(Cc2ccccc2)c(=O)[nH]c1=O	–	–	–	–	–	·	·	·	·
COc1ccc(NC(=O)C2CCCN2C(=O)NCc2ccccc2)cc1 (stereo unspecified)	–	–	–	–	–	·	·	·	·
O=C(Nc1cc(S(=O)(=O)N2CCOCC2)ccc1Cl)c1cc([N+](=O)[O-])ccc1Cl	–	–	62	–	109	84	·	50	–
Cc1cc(C)c2nc(NNC(=O)c3ccc(S(=O)(=O)N4CCCC(C)C4)cc3)sc2c1 (stereo unspecified)	–	–	–	–	66	75	86	·	·
N=C1/C(=C\c2ccc(-c3cccc(Cl)c3)o2)C(=O)N=C2SC=C(c3ccccc3)N12	–	–	–	–	–	·	·	·	·
CC(=O)c1ccc(N2CCN(S(=O)(=O)c3cc4c(cc3C)NC(=O)CO4)CC2)cc1	–	–	–	–	–	·	·	·	·
SMILES	CF NFkB inh	Shn3 3UTR inh	HIF-2a inh	KKLEB tox	Peg3 prom inh-1	Peg3 prom inh-2	Mdm2 MdmX conf	HIF-2a inh conf	HIF-1a cs	others
CCCCn1nnnc1C1(C)CCC(=O)N1CCCn1ccnc1 (stereo unspecified)	·	·	–	·	·	·	·	·	·
Cc1nn(C(C)(C)C)c(C)c1/C=N/OC(=O)Nc1ccc(Cl)cc1	–	·	91	-56	96	95	101	96	103
FC(F)(F)c1nnc(-c2ccccc2)nc1N1CCCC1	–	–	–	–	–	·	·	·	·
O=c1cnnc(N/N=C/c2ccccn2)[nH]1	–	96	–	–	62	73	87	·	·
Nc1ccc(-c2nc3ccccc3o2)cc1	–	–	–	–	–	·	·	·	·
Cc1ccc(NC(=O)CSc2ncnc3ccccc23)cc1S(=O)(=O)N1CCCCC1	–	–	–	–	–	·	·	·	·
Cc1nc(Cc2nnc(SCC(=O)N3CCN(c4ccccc4)CC3)o2)cs1	–	–	–	–	–	·	·	·	·
Cc1ccc2nc(-c3ccccc3)cn2c1	–	–	73	–	89	78	·	89	84
CCCSc1cc(N2CCCC2)nc(-c2ccccc2)n1	–	–	–	–	–	·	·	·	·
COc1ccc(OCc2cccc(C(=O)O)c2)cc1	–	94	93	–	96	90	93	97	–
CC(NC(=O)c1ccc([N+](=O)[O-])o1)C12CC3CC(CC(C3)C1)C2 (stereo unspecified)	100	–	64	-70	86	77	·	–	103
CCOC(=O)c1c(C)n(-c2ccc(F)cc2)c2ccc(O)cc12	–	–	–	–	–	·	·	·	·
COc1cc(/C=C/C(=O)N2CCC=CC2=O)cc(OC)c1OC	81	–	94	–	104	94	·	83	103	CF NFkB conf=–
CC12CCC(=O)C=C1CCC1C2C(=O)CC2(C)C1CC[C@]2(O)C(=O)CO (stereo partly specified)	–	–	–	–	–	·	·	·	·
O=C(OCC(F)(F)F)c1cccc(COc2ccc3ccccc3c2)c1	–	–	83	–	73	77	·	90	–

Source: PubChem BioAssay (several laboratories)
